Each structure is given as a SMILES string. Several values for one entry are separate records, joined by “and”; a condition that tells them apart may be missing. Identical values can stand only once. More than one record can exist for a structure, and the calls need not agree. Activity calls are given as the source filed them. Rule for the calls: active = hit-call score of the fitted dose curve at least 0.9, where 1 is the maximum; inactive = score below 0.9.

Read-out in this experiment: Collagen III, COL3A1 (gene 1281)
The experiment is described as follows: BSK_hDFCGF_CollagenIII: BioMAP Diversity Plus: hDFCGF Assay for Collagen III Biomarker Activity (AID 2283056). The following applies: primary human foreskin fibroblasts; actives raise or lower the signal. The procedure:
BSK_hDFCGF is a cell-based, multiplexed-readout assay that uses foreskin fibroblast, a human skin primary cell, with measurements taken at 24 hours after chemical dosing in a 96-well plate.BSK_hDFCGF_CollagenIII is an assay component measured in the BSK_hDFCGF assay. It measures Collagen antibody related to regulation of gene expression using ELISA technology.Data from the assay component BSK_hDFCGF_CollagenIII was analyzed into 1 assay endpoint. This assay endpoint, BSK_hDFCGF_CollagenIII, was analyzed with bidirectional fitting relative to DMSO as the negative control and baseline of activity. Using a type of binding reporter, gain or loss-of-signal activity can be used to understand changes in the signaling as they relate to the gene COL3A1. Furthermore, this assay endpoint can be referred to as a primary readout, because this assay has produced multiple assay endpoints where this one serves a signaling function. To generalize the intended target to other relatable targets, this assay endpoint is annotated to the cell adhesion molecules intended target family, where the subfamily is collagen.
The levels of cell surface (or secreted, indicated by the prefix "s") biomarker endpoints were measured by ELISA. Overt cytotoxicity to cells in confluent adherent cultures (all systems other than the BT system) was assessed by measuring total protein levels using sulforhodamine B (SRB) staining in parallel cultures at the time of biomarker measurements, indicated as SRB endpoints. For proliferation assays for adherent cell types, individual cell types are cultured at sub-confluence and relative cell numbers quantified by SRB staining at time points optimized for each system (48 h: 3C and CASM3C systems; 72 h: BT and HDF3CGF systems; 96 h: SAg system). SRB was performed by staining cells with 0.1% SRB after fixation with 10% TCA and reading wells at 560 nm.Viability and proliferation of PBMC (T cells) was quantified by Alamar Blue reduction for the SAg and BT systems. For PBMC viability (referred to as PBMC Cytotoxicity within the assay endpoint names), cells were plated (75,000/well in a 96-well plate) and then chemical samples added for 1 h before addition of activators, SEB and TSST-1 (20 ng/mL final concentration each). Cells were incubated for 90 h. Then, Alamar Blue (20 uL/well) (Invitrogen, Cat DAL1100) was added for 6 h, and the plates were read with a fluorescence microplate reader at 546/580 nm (excitation/emission). For PBMC proliferation, cells were plated and activated as above but incubated for only 16 h prior to addition of Alamar Blue. Plates were read after 6 h.
For `COc1ccc([N+](=O)[O-])cc1N`, the outcome was inactive.

Take `CCCCCCCCCCCCc1ccccc1S(=O)(=O)O`: the AC50 was 8.62 µM (active).

As for `c1ccc2c(c1)ccc1ccccc12`, the outcome was inactive.

Take `Oc1cc2ccccc2c2ccccc12`: the half-maximal activity concentration (AC50) is 1.9 µM (active).

For the molecule `CC(C)(C)c1cc(C(C)(C)C)c(O)c(C(C)(C)C)c1`, the AC50 was 29.3 µM (active).

Regarding `CC(C)CCCCCCOC(=O)CCCCC(=O)OCCCCCCC(C)C`, the result was inactive.

`CCc1nn(C2CCCCC2)c2cc(C3(C#N)CCC(C(=O)O)CC3)ccc12` (stereo not given): the AC50 was 1.75 µM (active).

As to `O=c1c(-c2ccc(O)cc2)coc2cc(O)ccc12`, the outcome was inactive.

`C=C(C)C(=O)OCCC(F)(F)C(F)(F)C(F)(F)C(F)(F)C(F)(F)C(F)(F)F`: the outcome was inactive.

As for `OCCC(F)(F)C(F)(F)C(F)(F)C(F)(F)C(F)(F)C(F)(F)C(F)(F)C(F)(F)F`, the AC50 was 18.3 µM (active) and 11.9 µM (active); the outcome was inactive.

For the molecule `CCCOC(=O)c1ccc(O)cc1`, the outcome was inactive.

In the case of `NC(=O)N(O)[C@@H]1C=C[C@H](Oc2cccc(Oc3ccc(F)cc3)c2)C1`, the result was inactive.

On to `CC(C)(C)c1ccc(O)c(C(C)(C)C)c1`, for which the AC50 was 8.81 µM (active).

With `CCN(CC)CCNc1ccc(CNC=O)c2sc3ccc(OC)cc3c(=O)c12`, the AC50 is 16.2 µM (active).

Take `CC(=O)CC(C)(C)O`: the result was inactive.

For `O=[N+]([O-])c1ccc(O)cc1`, the result was inactive.

As for `OC1CCCCC1`, the outcome was inactive.

Consider `CC1=C(/C=C/C(C)=C/C=C/C(C)=C/C(=O)O)C(C)(C)CCC1`, for which the AC50 was 15 µM (active).

On to `O=C(O)c1ccccc1C(c1ccc(O)cc1)c1ccc(O)cc1`, for which the result was inactive.

On to `Cc1oc(-c2ccccc2)nc1CCOc1ccc(C[C@H](Nc2ccccc2C(=O)c2ccccc2)C(=O)O)cc1`, for which the AC50 is 3.34 µM (active).

In the case of `CCCCCCCCOC(=O)CCCCCCCCC(=O)OCCCCCCCC`, the outcome was inactive.

For `CCCCC(CC)COC(=O)CCCCC(=O)OCC(CC)CCCC` (stereo not given), the outcome was inactive.

As to `CCC(C)(C)C1CCC(O)CC1` (stereo not given), the outcome was inactive.

For `O=C(OCCOCCOC(=O)c1ccccc1)c1ccccc1`, the outcome was inactive.

Turning to `OCCC(F)(F)C(F)(F)C(F)(F)C(F)(F)C(F)(F)C(F)(F)F`, the AC50 was 46.3 µM (active) and the result was inactive.

Regarding `Nc1cccc2c(N)cccc12`, the result was inactive.

For `CCCCCCCCCCCCCCCS(=O)(=O)Oc1ccccc1`, the result was inactive.

With `CCCCCCCCCCCCCC[N+](C)(C)C`, the AC50 is 1.59 µM (active).

Regarding `CN1CCC[C@H]1c1cccnc1`, the result was inactive.

Consider `CC(C)(C)c1cccc(C(C)(C)C)c1O`, for which the AC50 is 35.9 µM (active).

With `CCC(=C(c1ccc(O)cc1)c1ccc(OCCN(C)C)cc1)c1ccccc1`, the AC50 was 7.58 µM (active).

With `CCCOc1sc(C(=O)N2CCC(c3cc(CN)ccc3F)CC2)c(C)c1Br`, the AC50 is 7.98 µM (active).

On to `Oc1cccc(O)c1`, for which the outcome was inactive.

As to `CCc1ccc(CCOc2ccc(CC3SC(=O)NC3=O)cc2)nc1` (stereo not given), the outcome was inactive.

On to `c1ccc2cc3c(ccc4ccccc43)cc2c1`, for which the outcome was inactive.

Take `NCC(F)(F)C(F)(F)C(F)(F)C(F)(F)C(F)(F)C(F)(F)C(F)(F)F`: the outcome was inactive.

In the case of `OC1CCC(C2CCCCC2)CC1` (stereo not given), the result was inactive.

Consider `CC(C)(C)CC(C)(C)c1ccc(O)c(-n2nc3ccccc3n2)c1`, for which the result was inactive.

Values taken from PubChem BioAssay (EPA / NIEHS).
